Compound activity deposited in PubChem by National Center for Advancing Translational Sciences (NCATS).
gsp antagonist – antagonists of gsp mutant (McCune-Albright syndrome); actives 0.4% (n = 340,000); gsp-mutant cells, cAMP HTRF, 30 min; Potency, µM (titrated, usually from 76.9 µM), usual class: inhibitors; calls by dose curve; cell line not stated here;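 further: intracellular cAMP measured with PDE inhibitor Ro 20-1724 present during compound exposure; nearly all actives have a fitted effect of over 65% in size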
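HTRF cAMP read-out (cAMP-d2 plus anti-cAMP antibody-K in lysis buffer, 30 min RT). Before lysis, cells are exposed to compounds with […] for 30 min at 37C in DPBS containing Ca/Mg, BSA and Tween 20.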
ALOX12 inh – inhibitors of human 12S-lipoxygenase ALOX12. purified 12hLO, xylenol orange hydroperoxide absorbance. actives 1.1% (n = 580,000). AID 1671190. Potency, µM (series often up to 108 µM), usual class: inhibitors. P18054
Target sequence (P18054 whole entry, looked up): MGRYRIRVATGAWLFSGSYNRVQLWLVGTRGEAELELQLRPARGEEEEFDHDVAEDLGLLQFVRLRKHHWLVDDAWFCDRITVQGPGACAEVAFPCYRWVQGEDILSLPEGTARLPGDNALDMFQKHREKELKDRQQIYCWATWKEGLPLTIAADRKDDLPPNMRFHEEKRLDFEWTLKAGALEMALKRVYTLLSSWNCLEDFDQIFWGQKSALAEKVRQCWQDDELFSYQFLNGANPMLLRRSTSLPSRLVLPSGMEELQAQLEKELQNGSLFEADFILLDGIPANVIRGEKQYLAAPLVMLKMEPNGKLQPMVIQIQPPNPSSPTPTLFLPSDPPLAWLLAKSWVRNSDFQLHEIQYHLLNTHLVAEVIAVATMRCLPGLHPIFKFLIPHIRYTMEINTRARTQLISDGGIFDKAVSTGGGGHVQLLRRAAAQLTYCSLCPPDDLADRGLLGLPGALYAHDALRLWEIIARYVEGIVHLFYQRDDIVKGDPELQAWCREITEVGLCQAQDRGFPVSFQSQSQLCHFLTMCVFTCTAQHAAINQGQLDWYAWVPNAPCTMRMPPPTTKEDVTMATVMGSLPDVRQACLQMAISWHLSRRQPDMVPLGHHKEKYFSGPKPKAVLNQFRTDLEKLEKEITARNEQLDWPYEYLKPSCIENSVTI
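Purified human 12hLO (150 nM final) in 25 mM Hepes, 0.01% Triton X-100, pH 7.0 was preincubated 15 min at room temperature with compound. Then 40 uM arachidonic acid was added, 30 min. Hydroperoxide was read by Fe-XO absorbance ratio 573/405 nm.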
gsp ag – agonists of gsp mutant (McCune-Albright syndrome) | gsp mutant cells, cAMP HTRF, 30 min | actives 0.13% (n = 340,000) | AID 624287 | Potency, µM (highest dose often 76.9 µM), usual class: activators; active means well fitted activation curve with a large enough effect; inconclusive means small, poorly fitted or top-dose-only effect, or another doubt; inactive means no such curve, though single readings can be large or run the other way; cell line not stated here;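 further: phosphodiesterase inhibitor Ro 20-1724 added with compounds to block cAMP breakdown; nearly all actives have a fitted effect of over 60% in size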
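Cells stably selected in G418 were plated at 2000/well, grown 16-24 hr, then given compounds in DMSO with the PDE inhibitor […] (300 uM solution added) for 30 min at 37C; cAMP was read by HTRF.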
FUS yeast rescue – rescues growth of FUS-expressing yeast; S. cerevisiae FUS-expressing, growth rescue, OD600, 24 h; Potency, µM (highest dose often 76.6 µM), most hits filed as activators; actives 0.24% (n = 390,000); AID 1347120; further: nearly all actives have a fitted effect of over 55% in size
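Yeast FUS proteinopathy model; galactose-induced FUS (2%), starting OD 0.005. Cpds in dilution series, 24hr, 30C, 99% humidity. Abs 600 nm growth. Pos ctrl CP55940 (top 92uM final); neg ctrl DMSO.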
Mito fusion yeast – inhibitors of mitochondrial division or activators of mitochondrial fusion | S. cerevisiae fusion-defective mutant growth rescue, CellTiterGlo 48 h | Potency, µM (top dose mostly 46.1 µM), usual class: activators | actives 0.23% (n = 320,000) | AID 485298; further: nearly all actives have a fitted effect of over 45% in size
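Growth-rescue viability read-out: after 48 h at the non-permissive 37C in glycerol/ethanol YPEG, yeast mitochondrial fusion mutants are measured by CellTiterGlo luminescence; compounds (23 nl pinned per well) restoring growth score as division inhibitors or fusion activators.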
Of the large screens only hits and unclear results are named; the others gave an inactive call; ! = not active in a repeat. Hits are enriched below; roughly 1.6% of the tested compounds scored in any of these assays. Unless noted, the call rests on the fitted dose curve; in most records, active means well fitted curve in the direction sought with a large enough effect; inconclusive means small, poorly fitted or top-dose-only effect, or another doubt; inactive means no such curve, though single readings can be large; an effect the other way counts as inactive or inconclusive.

Cc1nn(CC(=O)c2cc(C)n(C(C)C)c2C)c(=O)c(C#N)c1C	none (no result: gsp antagonist, gsp ag, FUS yeast rescue, Mito fusion yeast)
Cc1cccc(N2CCN(C(=O)C3CCN(c4ncnc5c4nc4n5CCCCC4)CC3)CC2C)c1 (configuration not stated)	gsp antagonist 40µM, FUS yeast rescue inconclusive
O=C(NC1CCCCC1)N1CCC(c2nnc3n2CCNC3)CC1	ALOX12 inh 12.6µM (no result: gsp antagonist, gsp ag, FUS yeast rescue, Mito fusion yeast)
Cc1ccc(-c2cc(C(=O)N3CCN(C(=O)C4CC4)CC3)c3ccccc3n2)o1	ALOX12 inh 22.4µM (no result: gsp antagonist, gsp ag, FUS yeast rescue, Mito fusion yeast)
Cc1noc([C@@H]2CN(C(=O)c3cc(C)oc3C)C[C@H]2COCC2CC2)n1	none (no result: gsp antagonist, gsp ag, FUS yeast rescue, Mito fusion yeast)
CSCCC(=O)NCc1cccs1	none (no result: gsp antagonist, gsp ag, FUS yeast rescue, Mito fusion yeast)
CSc1nc2c(c(=O)[nH]1)C(c1ccccc1Cl)CC(=O)N2 (configuration not stated)	none
CCn1c(O)c(C=Nc2ccccc2)sc1=S	ALOX12 inh inconclusive
CCn1c(SCC(=O)c2ccc(C#N)cc2)nnc1-c1ccc(F)cc1	none (no result: gsp antagonist, gsp ag, FUS yeast rescue, Mito fusion yeast)
CCNC(=O)N1CCCC1c1noc(CCC(=O)NC2CC2)n1 (configuration not stated)	none (no result: gsp antagonist, gsp ag, FUS yeast rescue, Mito fusion yeast)
Cc1csc(CNC(=O)c2ccc3nc[nH]c3c2)n1	none (no result: gsp antagonist, gsp ag, FUS yeast rescue, Mito fusion yeast)
CCCNC(=O)c1cc2c(c(-c3cccc(-c4ccccc4F)c3)n1)[C@H](CCO)N(C(=O)CC1CC1)C2	FUS yeast rescue inconclusive (no result: gsp antagonist, gsp ag, Mito fusion yeast)
Cn1cc(/C=C2\SC(=O)N(c3ccc(O)cc3)C2=O)c2ccccc21	gsp antagonist 32µM
CCc1nnc(NS(=O)(=O)c2ccc(N/C=C(\C=O)c3nc4cc(Cl)ccc4o3)cc2)s1	gsp antagonist inconclusive, ALOX12 inh 8.9µM, gsp ag inconclusive
Cc1ccc2[nH]c3c(=S)nc[nH]c3c2c1	ALOX12 inh inconclusive, gsp ag 11.2µM (no result: FUS yeast rescue)
Cc1ccc(-n2cccc2/C=C2/C(=N)N3C(=NC2=O)SN=C3S(C)(=O)=O)cc1Cl	ALOX12 inh 14.1µM
C[N+]1(CC(=O)OC2CCCCCCCCCCC2)CCCC1	ALOX12 inh 45µM (no result: gsp antagonist)
CCN(CC)C(=O)c1cn(CCC#N)nc1-c1cccc(Cl)c1	none (no result: gsp antagonist, gsp ag, FUS yeast rescue, Mito fusion yeast)
COc1ccc(-n2nnnc2C2CCN(S(=O)(=O)c3cc(F)ccc3C)CC2)cc1	none (no result: gsp antagonist, gsp ag, FUS yeast rescue, Mito fusion yeast)
CCOC(=O)C1=C(C)NC(C)=C(C(=O)OC)C1c1cccc([N+](=O)[O-])c1 (configuration not stated)	none (no result: gsp ag)
CCOC(=O)C1=C(c2ccccc2)Nc2ncnn2C1c1ccc(C(=O)O)cc1 (configuration not stated)	none
Cc1ccccc1N=Cc1ccc[nH]1	none (no result: Mito fusion yeast)
Clc1ccc(C2Nc3cccc4cccc(c34)N2)cc1	ALOX12 inh 4.5µM
CCNC(=O)c1cc2c(c(-c3cccc(-c4ccccc4F)c3)n1)[C@@H](CCO)N(C(=O)CC1CC1)C2	FUS yeast rescue 18µM (no result: gsp antagonist, gsp ag, Mito fusion yeast)
COc1ccc(CN2CC(c3ncc4c(-c5ccccc5)nccn34)C2)cc1O	none (no result: gsp antagonist, gsp ag, FUS yeast rescue, Mito fusion yeast)
N=C(N)SCc1ccc(Br)cc1	none (no result: gsp antagonist, gsp ag, FUS yeast rescue, Mito fusion yeast)
O=C(O)c1ccccc1CC(CCc1ccccc1)C(=O)O (configuration not stated)	ALOX12 inh 28µM (no result: Mito fusion yeast)
CCCCCCCCN1C(=O)[C@H](CC(=O)N2CCCC2)C[C@@]2(C(=O)OC)CCCCC=C12	FUS yeast rescue 6.31µM (no result: gsp antagonist, gsp ag, Mito fusion yeast)
c1ccc2c(c1)CCN(c1ncnc3c1[nH]c1ccccc13)C2	gsp antagonist inconclusive
S=c1[nH]nc(SCc2ccccc2)c2[nH]cnc12	gsp antagonist inconclusive, ALOX12 inh inconclusive, gsp ag 14.1µM (no result: Mito fusion yeast)
COc1ccc2c(c1)CC/C2=N\OC(=O)c1ccccc1OC	gsp antagonist inconclusive, Mito fusion yeast 35µM
O=C(COC(=O)c1ccccc1Br)NCCC1=CCCCC1	none
CCNC(=O)N1CCCC1c1noc(CCC(=O)NCCC(C)C)n1 (configuration not stated)	ALOX12 inh 39.8µM (no result: gsp antagonist, gsp ag, FUS yeast rescue, Mito fusion yeast)
O=C1C(F)=CC(COC(c2ccccc2)(c2ccccc2)c2ccccc2)OC1n1cc(F)c(=O)[nH]c1=O (configuration not stated)	ALOX12 inh 8.91µM (no result: FUS yeast rescue, Mito fusion yeast)
COCCNc1nc2c([S+](=O)([O-])c3cccnc3)nnn2c2ccccc12	none (no result: gsp antagonist, gsp ag, FUS yeast rescue, Mito fusion yeast)
